The results in this text go back to PubChem BioAssay (EPA / NIEHS).

Read-out in assay [1]: Intercellular Adhesion Molecule 1 (ICAM1), ICAM1 (gene 3383)
Description: BSK_hDFCGF_ICAM1: BioMAP Diversity Plus: hDFCGF Assay for Intercellular Adhesion Molecule 1 (ICAM1) Biomarker Activity (AID 2284287). The settings on record: primary human foreskin fibroblasts. Put shortly: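 Primary human foreskin fibroblasts (hDFCGF system) dosed with chemical; ICAM-1 quantified by ELISA at 24 h relative to DMSO. Parallel SRB total-protein staining to assess overt cytotoxicity.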

Read-out in assay [2]: TIMP metallopeptidase inhibitor 2 (TIMP2), TIMP2 (gene 7077)
Nature of the assay: BSK_hDFCGF_TIMP2: BioMAP Diversity Plus: hDFCGF Assay for TIMP metallopeptidase inhibitor 2 (TIMP2) Biomarker Activity (AID 2284289). The settings on record: primary human foreskin fibroblasts. Put shortly:
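Primary human foreskin fibroblasts in the hDFCGF system, dosed for 24 h; TIMP-2 level measured by ELISA, fitted in the positive direction against DMSO; cytotoxicity checked in parallel by sulforhodamine B total protein staining.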

Read-out in a further assay: CD69, CD69 (gene 969)
Description: BSK_LPS_CD69: BioMAP Diversity Plus: LPS Assay for CD69 Biomarker Activity (AID 2284303). The settings on record: primary human HUVEC with PBMC. The essentials: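 Human umbilical vein endothelial cells co-cultured with PBMC under LPS stimulation, chemical exposure 24 h; cell-surface CD69 measured by ELISA and fitted in the positive direction versus DMSO.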

A short description of assay [3]: IUF_NPC2c_oligodendrocyte_migration_120hr: Leibniz Research Institute for Environmental Medicine (IUF) 120-hour Neural Progenitor Cell Migration Assay for Oligodendrocyte Migration (NPC2c) (AID 2284297).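 Also: O4-positive oligodendrocyte migration distance divided by radial glia migration distance.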 The essentials:
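Human fetal cortex-derived neural progenitor spheres (0.3 mm) were plated on poly-D-lysine/laminin in N2 differentiation medium and exposed to 7 concentrations for 120 h, with half-medium renewal at day 3. Oligodendrocyte migration distance was normalized to radial glia migration, relative to DMSO.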

Assay [4] in a line: IUF_NPC2a_radial_glia_migration_120hr: Leibniz Research Institute for Environmental Medicine (IUF) 120-hour Neural Progenitor Cell Migration Assay for Radial Glia Migration (NPC2a) (AID 2284298). Put shortly: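 Single 0.3 mm primary human fetal-cortex (GW 16-19) NPC spheres were plated on poly-D-lysine/laminin in N2 differentiation medium and exposed from day 0 for 120 h, half-medium refreshed day 3. Migration distance came from Hoechst nuclei-density imaging, relative to DMSO.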

Assay [5] can be described thus: IUF_NPC2a_radial_glia_migration_72hr: Leibniz Research Institute for Environmental Medicine (IUF) 72-hour Neural Progenitor Cell Migration Assay for Radial Glia Migration (NPC2a) (AID 2284299). Put shortly: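 Migration out of plated human neural progenitor spheres is scored at 72 h as the distance in um from the sphere core edge to the edge of the migration area. Values are the mean of four manual measurements per well, normalised to DMSO.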

The nature of assay [6]: IUF_NPC2b_neuronal_migration_120hr: Leibniz Research Institute for Environmental Medicine (IUF) 120-hour Neural Progenitor Cell Migration Assay for Neuron Migration (NPC2b) (AID 2284300). Put shortly: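 Primary human fetal cortex neural progenitor spheres (0.3 mm) plated on poly-D-lysine/laminin in N2 differentiation medium, exposed 120 h with half-medium refresh at day 3. TUBB3-stained neuron distance from sphere core, normalized to radial glia migration, versus DMSO.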

The nature of assay [7]: IUF_NPC3_neuronal_differentiation_120hr: Leibniz Research Institute for Environmental Medicine (IUF) 120-hour Neuronal Differentiation Assay (NPC3) (AID 2284301). Put shortly:
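Single 0.3 mm neurospheres from human fetal cortex were plated in differentiation medium containing test compound. Medium was half-replaced on day 3. After 120 h cells were fixed, immunostained and imaged, and neuronal fraction was scored against DMSO control.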

Assay [8] in a line: IUF_NPC4_neurite_length_120hr: Leibniz Research Institute for Environmental Medicine (IUF) 120-hour Neuronal Morphology Assay for Neurite Length (NPC4) (AID 2284302). The essentials:
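Read-out is mean neurite length in µm of TUBB3-positive neurons, skeletonized from high-content fluorescence images after 120 h. Single 0.3 mm primary human neural progenitor spheres differentiated on poly-D-lysine/laminin under continuous compound exposure; DMSO was baseline.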

Assay [9] can be described thus: IUF_NPC5_oligodendrocyte_differentiation_120hr: Leibniz Research Institute for Environmental Medicine (IUF) 120-hour Oligodendrocyte Differentiation Assay (NPC5) (AID 2284304; active = hit-call score of the fitted dose curve at least 0.9, where 1 is the maximum;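 also: primary human fetal neural progenitor spheres plated to migrate and differentiate; share of O4-positive cells among Hoechst nuclei found by CNN image analysis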). Put shortly: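 Primary human fetal (GW 16-19) neural progenitor spheres (0.3 mm) plated on poly-D-lysine/laminin in N2 differentiation medium, exposed from day 0 for 120 h with half-medium refresh at day 3; O4-positive cells as percent of Hoechst nuclei, CNN-identified, versus DMSO.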

Assay [10] can be described thus: IUF_NPC4_neurite_area_120hr: Leibniz Research Institute for Environmental Medicine (IUF) 120-hour Neuronal Morphology Assay for Neurite Area (NPC4) (AID 2284305; active = hit-call score of the fitted dose curve at least 0.9, where 1 is the maximum). The essentials:
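Neurite area is read out as the mean pixel area, excluding nuclei, of skeletonized TUBB3-positive neurons imaged after 120 h. Primary human neural progenitor spheres differentiated on poly-D-lysine/laminin with compound present from day 0. Activity was referenced to DMSO controls.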

The nature of assay [11]: IUF_NPC2-5_cytotoxicity_72hr: Cytotoxicity Assessment at 72 hours in the Leibniz Research Institute for Environmental Medicine (IUF) Neural Progenitor Cell Migration and Differentiation Assay for Cytotoxicity (NPC2-5) (AID 2284306; active = hit-call score of the fitted dose curve at least 0.9, where 1 is the maximum;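 also: LDH release into supernatant measured by resorufin fluorescence marking membrane damage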). The essentials: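 Membrane integrity loss was scored from fluorescence (RFU) of resorufin generated by LDH in culture supernatant, 72 h after dosing. Differentiating human progenitor spheres received seven serial compound concentrations alongside a solvent control.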

A short description of assay [12]: IUF_NPC2-5_cytotoxicity_120hr: Cytotoxicity Assessment at 120 hours in the Leibniz Research Institute for Environmental Medicine (IUF) Neural Progenitor Cell Migration and Differentiation Assay (NPC2-5) (AID 2284307; active = hit-call score of the fitted dose curve at least 0.9, where 1 is the maximum). Put shortly: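 Human fetal neural progenitor spheres (0.3 mm, GW 16-19 cortex) were plated on poly-D-lysine/laminin in N2 differentiation medium and exposed for 120 h, with half-medium refresh at day 3. LDH release into supernatant was read by resorufin fluorescence.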

Read-out in the next assay: CD40, CD40 (gene 958)
Description: BSK_IMphg_CD40: BioMAP Diversity Plus: IMphg Assay for CD40 Biomarker Activity (AID 2284288). The settings on record: primary human endothelial cells with macrophages. Put shortly:
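Venular endothelial cells co-cultured with macrophages (human primary), CD40 measured by ELISA 24 h after dosing. Positive-direction fit vs DMSO baseline; cytotoxicity tracked by SRB total-protein staining in parallel cultures.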

Read-out in assay [13]: Interleukin-1 alpha (IL1a), IL1A (gene 3552)
Nature of the assay: BSK_IMphg_IL1a: BioMAP Diversity Plus: IMphg Assay for Interleukin-1 alpha (IL1a) Biomarker Activity (AID 2284290). The settings on record: primary human endothelial cells with macrophages. Put shortly:
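Human venular endothelial cells co-cultured with macrophages, IMphg system. IL-1α is measured by ELISA 24 h after dosing and fitted in the positive direction against DMSO. Cytotoxicity is assessed by SRB staining of parallel cultures.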

Read-out in assay [14]: E-selectin (Homo sapiens) (UniProt P16581)
Nature of the assay: BSK_IMphg_ESelectin: BioMAP Diversity Plus: IMphg Assay for Eselectin Biomarker Activity (AID 2284291). The settings on record: primary human endothelial cells with macrophages. The essentials: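 Human venular endothelial cell–macrophage co-culture, E-selectin measured by ELISA 24 h after chemical dosing. Signal fitted in the positive direction against DMSO as negative control and baseline.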

Assay [15] in a line: BSK_IMphg_SRB: Viability Assessment in the BioMAP Diversity Plus: IMphg Assay (AID 2284292).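 Also: measured one day after compound addition.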 The settings on record: primary human endothelial cells with macrophages. Put shortly:
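Human venular endothelial cells with macrophages, 24 h after chemical dosing; total protein by 0.1% SRB staining after 10% TCA fixation, read at 560 nm. Positive-direction fitting versus DMSO baseline.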

Read-out in assay [16]: Macrophage colony-stimulating factor (MCSF), CSF1 (gene 1435)
Description: BSK_IMphg_MCSF: BioMAP Diversity Plus: IMphg Assay for Macrophage colony-stimulating factor (MCSF) Biomarker Activity (AID 2284293). The settings on record: primary human endothelial cells with macrophages. Put shortly:
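Co-culture of human venular endothelial cells and macrophages, 24 hours of chemical exposure. M-CSF quantified by ELISA, with parallel SRB total-protein staining for cytotoxicity; activity fitted relative to DMSO.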

Read-out in assay [17]: Interleukin-10 (IL10), IL10 (gene 3586)
Description: BSK_IMphg_IL10: BioMAP Diversity Plus: IMphg Assay for Interleukin-10 (IL10) Biomarker Activity (AID 2284294). The settings on record: primary human endothelial cells with macrophages. Put shortly:
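Human venular endothelial cells cocultured with macrophages, dosed 24 h; IL-10 measured by ELISA, activity relative to DMSO. Cytotoxicity assessed in parallel cultures by sulforhodamine B total-protein staining.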

A short description of assay [18]: BSK_IMphg_SRB.Mphg: Macrophage Viability Assessment in the BioMAP Diversity Plus: IMphg Assay (AID 2284295). The settings on record: primary human endothelial cells with macrophages. Put shortly:
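Venular endothelial cells co-cultured with macrophages, read 24 h after dosing. Total protein measured by 0.1% SRB staining after 10% TCA fixation, absorbance at 560 nm. Fitted in positive direction against DMSO baseline.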

The structures appear in SMILES notation. Where “and” joins values, the source holds several entries; their conditions need not be identical. Equal entries are not always repeated. Results filed as inconclusive are left out. More than one record can exist for a structure, and the calls need not agree. Calls of active or inactive are those of the source. The calls were made as follows, unless noted: active = hit-call score of the fitted dose curve at least 0.9, where 1 is the maximum; inactive = score below 0.9.

Sequence of E-selectin (Homo sapiens) (P16581 whole entry, looked up): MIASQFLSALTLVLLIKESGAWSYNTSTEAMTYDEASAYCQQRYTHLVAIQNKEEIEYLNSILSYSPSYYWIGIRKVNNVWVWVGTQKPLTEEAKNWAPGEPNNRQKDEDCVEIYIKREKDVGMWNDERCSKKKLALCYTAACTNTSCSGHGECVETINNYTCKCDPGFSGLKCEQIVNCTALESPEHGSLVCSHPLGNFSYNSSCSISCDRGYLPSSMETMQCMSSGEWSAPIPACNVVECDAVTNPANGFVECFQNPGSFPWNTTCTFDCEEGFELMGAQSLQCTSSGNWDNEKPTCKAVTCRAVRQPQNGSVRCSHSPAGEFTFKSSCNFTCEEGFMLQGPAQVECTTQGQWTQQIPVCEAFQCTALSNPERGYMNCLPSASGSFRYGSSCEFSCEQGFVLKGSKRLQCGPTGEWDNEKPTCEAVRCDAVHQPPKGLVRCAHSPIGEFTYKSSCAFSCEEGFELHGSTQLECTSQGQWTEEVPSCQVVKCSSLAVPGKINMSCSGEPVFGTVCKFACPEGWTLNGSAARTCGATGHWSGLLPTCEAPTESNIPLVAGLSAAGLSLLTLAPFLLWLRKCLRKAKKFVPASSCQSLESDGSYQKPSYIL

Consider `CC(CCC(=O)O)(c1ccc(O)cc1)c1ccc(O)cc1`, for which the outcome is “inactive” in [1]; “inactive” in assay [2]; “inactive” with CD69, CD69 (gene 969).
Consider `CCCCNS(=O)(=O)c1ccccc1`, for which the outcome in assay [3], in assay [4], in assay [5], in assay [6], in [7] and in [8] was inactive. Besides, the result in [9], in assay [10], in assay [11] and in [12] was inactive.
Turning to `O=C(O)C(F)(F)C(F)(F)C(F)(F)C(F)(F)C(=O)O`, the outcome is “inactive” in assay [1]; “inactive” with CD40, CD40 (gene 958); “inactive” in assay [2]; “inactive” in assay [13]; “inactive” in assay [14]; “inactive” in [15]. Moreover, the outcome is “inactive” in assay [16]; “inactive” in assay [17]; “inactive” in assay [18]; “inactive” with CD69, CD69 (gene 969).
Consider `CC(C)C(=O)OCCc1ccccc1`, for which the outcome in [1] is “inactive”; in assay [2], “inactive”; in the assay with CD69, CD69 (gene 969) it was “inactive”.
With `Oc1ccccc1Cc1ccccc1O`, the outcome was “inactive” in [1]; “inactive” in assay [2]; “inactive” with CD69, CD69 (gene 969).
In the case of `Cc1c(C(=O)c2c[nH]n(C)c2=O)ccc(S(C)(=O)=O)c1C1=NOCC1`, the outcome in assay [3], in assay [4], in assay [5], in [6], in assay [7] and in assay [8] was inactive. Moreover, the call in [9], in assay [10], in [11] and in assay [12] was inactive.
For `CCCC(C)C(=O)OCC` (centres undefined), the outcome was “inactive” in [1]; “inactive” in [2]; “inactive” with CD69, CD69 (gene 969).
Take `CCCCCCCCCCCC(=O)N(C)CC(=O)O`: the outcome was “inactive” in [1]; “inactive” in assay [2]; “inactive” with CD69, CD69 (gene 969).
`Nc1nc(N)nc(-c2ccccc2)n1`: the outcome in assay [1] was “inactive”; in assay [2], “inactive”; with CD69, CD69 (gene 969), “inactive”.
Regarding `C[N+](C)(C)CCCNS(=O)(=O)C(F)(F)C(F)(F)C(F)(F)C(F)(F)C(F)(F)C(F)(F)C(F)(F)C(F)(F)F`, the outcome in assay [1] was “inactive”; in assay [2], “inactive”; in assay [13], “inactive”; in assay [14], “inactive”; in assay [16], “inactive”; with CD69, CD69 (gene 969), “inactive”. For the same molecule, the AC50 (as a rule, the midpoint of the concentration-response curve, whichever way the signal moves) in the assay with CD40, CD40 (gene 958) is 21.8 µM (active) and 23.9 µM (active); in [2], 8.16 µM (active); in [14] it was 30 µM (active); in assay [15], 34.3 µM (active) and 42.3 µM (active); in assay [17], 41 µM (active) and 36.9 µM (active); in assay [18], 46.2 µM (active) and 30 µM (active). Besides, the AC50 with CD69, CD69 (gene 969) was 30 µM (active).
`c1ccc(Nc2cccc3ccccc23)cc1`: the AC50 was 33.6 µM (active) and 34.1 µM (active) in assay [1]; 33 µM (active) and 31.1 µM (active) in [2]; 36.5 µM (active) and 20 µM (active) with CD69, CD69 (gene 969).
